Source: PubChem
Rab9 promoter act = qHTS Assay for Rab9 Promoter Activators; Huh7 Rab9 promoter-luciferase reporter, luminescence, 24 h; Potency, µM (top dose mostly 9.22 µM), usual class: activators; 320,000 compounds, 2.8% hits; AID 485297, 2010; further: nearly all actives have a fitted effect of over 60% in size
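Luciferase signal after 10 min detection reagent at ambient indicates Rab9 promoter upregulation; stably transfected Huh7 cells were treated 24 h with compound in DMSO at 37 °C, 5% CO2.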
ELG1 DNA repair = qHTS screen for small molecules that inhibit ELG1-dependent DNA repair in human embryonic kidney (HEK293T) cells expressing luciferase-tagged ELG1; HEK293T ELG1-luciferase reporter, luminescence, 16 h; DNA damage induced by 5-fluorouridine; Potency, µM (top dose mostly 46.1 µM), actives largely listed as inhibitors; 330,000 compounds, 2.3% hits; further: nearly all actives have a fitted effect of over 55% in size
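Cells (2,000 per well) received 5-fluorouridine plus test compound or DMSO and were incubated 16 hr at 37 °C, 5% CO2. Luciferase activity was read by luminescence 30 min after ONE-Glo addition; signal suppression marked inhibition of damage-induced ELG1 function.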
FLuc modulator = qHTS profiling assay for firefly luciferase inhibitor/activator using purifed enzyme and Km concentrations of substrates (counterscreen for miR-21 project); Luciferin 4-monooxygenase (Photinus pyralis), P08659; purified FLuc, Km substrates, luminescence inhibition; Potency, µM (titrated, usually from 57.5 µM), most hits filed as inhibitors; 360,000 compounds, 6.9% hits; AID 588342, 2011; further: nearly all actives have a fitted effect of over 55% in size
Target sequence (P08659 whole entry, looked up): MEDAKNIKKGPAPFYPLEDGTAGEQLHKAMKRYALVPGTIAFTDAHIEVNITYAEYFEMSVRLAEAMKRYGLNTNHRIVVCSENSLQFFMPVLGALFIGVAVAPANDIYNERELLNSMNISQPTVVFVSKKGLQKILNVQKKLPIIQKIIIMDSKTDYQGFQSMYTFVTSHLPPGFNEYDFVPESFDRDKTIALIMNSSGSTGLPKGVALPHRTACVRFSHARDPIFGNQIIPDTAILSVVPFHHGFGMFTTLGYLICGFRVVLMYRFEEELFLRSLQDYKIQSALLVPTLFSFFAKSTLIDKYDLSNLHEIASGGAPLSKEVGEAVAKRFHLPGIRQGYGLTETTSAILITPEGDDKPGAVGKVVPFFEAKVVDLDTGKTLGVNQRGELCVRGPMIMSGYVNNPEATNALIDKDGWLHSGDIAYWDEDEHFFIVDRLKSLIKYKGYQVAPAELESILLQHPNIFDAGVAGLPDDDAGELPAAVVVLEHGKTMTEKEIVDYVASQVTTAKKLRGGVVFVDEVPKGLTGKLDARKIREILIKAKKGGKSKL
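Biochemical qHTS of compounds, final roughly 60 µM downward over six points, against 10 nM purified firefly luciferase using Km concentrations of substrates (10 uM D-luciferin, 10 uM ATP) in Tris acetate pH 7.5 buffer; luminescence output.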
SMN2 splice up = qHTS Assay for Enhancers of SMN2 Splice Variant Expression; HEK293 SMN2-luciferase splicing reporter, luminescence, 30-36 h; Potency, µM (highest dose often 46.1 µM), most hits filed as activators; 210,000 compounds, 2.8% hits; AID 1458, 2008; further: nearly all actives have a fitted effect of over 55% in size
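qHTS luciferase splicing reporter: luminescence rises when SMN2 exon 7 is included in transfected HEK293 cells. Compound exposure lasted 30-36 h at 37C, with 4.5 mM final sodium butyrate as control, followed by a ONE-Glo read.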
ELG1 genotoxic = qHTS screen for small molecules that induce genotoxicity in human embryonic kidney (HEK293T) cells expressing luciferase-tagged ELG1 | HEK293T ELG1-luciferase reporter, luminescence, 16 h | Potency, µM (titrated, usually from 46 µM), most hits filed as activators | 330,000 compounds, 1.3% hits; further: nearly all actives have a fitted effect of over 60% in size
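HEK293T cells expressing luciferase-tagged ELG1 were treated with compound or DMSO for 16 hr at 37°C. Luciferase activity was then read after 30 min with ONE-Glo at room temperature; rising signal flags genetic stress.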
NPC1 promoter act = qHTS Assay for NPC1 Promoter Activators | Huh7 NPC1 promoter luciferase reporter, 24 h | 320,000 compounds, 2.4% hits | AID 485313, 2010 | Potency, µM (highest dose often 9.22 µM), usual class: activators; further: nearly all actives have a fitted effect of over 60% in size
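Huh7 reporter cells (NPC1 promoter driving luciferase) are dosed with compound for 24 h at 37 °C, 5% CO2; luciferase detection reagent is then added and luminescence measured after 10 min at ambient temperature.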
A number is an active result; 0 = inactive; ? = inconclusive; - = no result shown; [ ] = remark or other dose. The list is not random: actives were taken first. Their share in the collection is about 9.3%. The call rests on the fitted dose curve; in most records, active means well fitted curve in the direction sought with a large enough effect; inconclusive means small, poorly fitted or top-dose-only effect, or another doubt; inactive means no such curve, though single readings can be large; an effect the other way counts as inactive or inconclusive.

SMILES	Rab9 promoter act	ELG1 DNA repair	FLuc modulator	SMN2 splice up	ELG1 genotoxic	NPC1 promoter act
CNC(=O)c1c(NC(=O)C2=COCCO2)sc2c1CCC(C)C2 (stereo unspecified)	0	?	2.69µM	-	0	0
O=C(Nc1ccccc1[N+](=O)[O-])c1cc2ccccc2nc1Cl	0	0	0	-	0	0
CC(=O)c1cccc(NC(=O)c2cc(-c3ccc(C)cc3)on2)c1	?	?	?	?	4.6µM	?
CCc1nn2c(=O)cc(COC(=O)CNC(=O)c3ccccc3)nc2s1	-	-	0	-	-	-
COC(=O)c1cc(C(=O)OCC(=O)NCc2cccs2)cc([N+](=O)[O-])c1	0	0	0	-	0	0
O=C(C1CCC(CNS(=O)(=O)c2cccs2)CC1)N1CCN(c2ccc(F)cc2)CC1 (stereo unspecified)	0	9.2µM	0	-	0	0
CCOc1ccc2nc(NC(=O)CS(=O)(=O)c3ccccc3)sc2c1	0	0	12µM	0	0	0
Cc1sc2ncn(CC(=O)Nc3ccc(F)cc3Cl)c(=O)c2c1S(=O)(=O)N1CCN(c2ncccn2)CC1	-	-	0	0	-	-
COc1ccc(C(=O)N2CCC3(CCCN(Cc4cc(C(F)(F)F)cc(C(F)(F)F)c4)C3)CC2)cc1	-	-	-	0	-	-
Nc1c(-c2n[nH]c(=S)n2-c2ccc(Cl)cc2Cl)cnn1-c1ccccc1	0	0	0	-	0	0
O=C(NC(=O)c1ccccc1)Nc1ccc(Cl)cn1	1µM	?	2.1µM	-	1.5µM	0.63µM
Cc1c(C)c(C)c(C(=O)c2ccc(NC(=O)c3ccccc3C(=O)O)cc2)c(C)c1C	0	0	0	-	0	0
CCOC(=O)c1c(C)[nH]c(C)c1C(=O)COC(=O)c1cccnc1SC	0	0	0	-	0	0
CC(=O)Nc1ccc2nc(NC(=O)c3ccc([N+](=O)[O-])o3)sc2c1	0	20.6µM	21.3µM	-	0	0
COC(=O)N/N=C/c1ccc(OC(=O)/C=C/c2ccco2)cc1	0	0	0	-	0	0
Nc1n[nH]c(N)c1N=Nc1ccc(Cl)cc1	0	?	15.1µM	0	?	0
Cc1ccc(CN2CCCN(CC(=O)Nc3ccc(C)cc3C)S2(=O)=O)cc1	-	-	0	-	-	-
O=C(NC1=NCCS1)c1cc(-c2ccc(F)cc2)nc2ccccc12	0	?	5.36µM	0	0	0
O=[N+]([O-])c1ccccc1N/N=C/c1ccc2c(c1)OCO2	0.32µM	?	0.48µM	2.8µM	2.9µM	0.5µM
Fc1cccc(NCc2cn3ccccc3n2)c1	0.794µM	?	9.53µM	2.51µM	2.31µM	1.78µM
NS(=O)(=O)c1ccc(CCNC(=O)COC(=O)c2nc(Cl)ccc2Cl)cc1	0	0	-	-	0	0
CCCOc1ccc(CSc2ncn[nH]2)cc1	0	?	10.7µM	?	?	0
COc1ccc(S(=O)(=O)c2c(O)c3ccc(C(=O)Nc4ccccc4)cc3[nH]c2=O)cc1	0	0	?	-	0	0
O=C(NCC(=O)N1CCN(c2ccccc2)CC1)c1ccccc1	0	?	0	-	0	0
COc1ccccc1NC(=O)c1oc2ccc(C)cc2c1C	?	?	9.53µM	?	?	?
SMILES	Rab9 promoter act	ELG1 DNA repair	FLuc modulator	SMN2 splice up	ELG1 genotoxic	NPC1 promoter act
Cc1ccc(S(=O)(=O)N(CC(=O)N=Nc2c(O)[nH]c3ccccc23)c2cccc(C)c2)cc1	0	21µM	0	0	0	0
COc1ccc(NC(=O)CSc2nnc3c4c(nc(-c5ccccc5)n23)CC(C)(C)OC4)cc1	0	18.4µM	0	0	0	0
Cc1cc(N2CCN(C(=O)c3ccco3)CC2)n2ncnc2n1	0	0	0	0	0	0
CNc1c([N+](=O)[O-])cnn1-c1ccc(Cl)cc1Cl	0	0	0	0	0	0
O=C(Cc1ccc(Br)cc1)N1CCCCCC1	0	?	?	10µM	20.6µM	?
COc1ccc(-c2cc(N)n(S(=O)(=O)c3c(F)c(F)c(F)c(F)c3F)n2)cc1OC	0	23.1µM	?	0	0	0
CCCOc1ccc(C2Nc3cccc4cccc(c34)N2)cc1	0	?	11µM	-	0	0
CC(=O)c1ccc(OCCCC(=O)Nc2cccc(-c3nn[nH]n3)c2)cc1	0	0	0	-	0	0
O=C(N/N=C/c1ccc(Cl)cc1Cl)c1ccc2nc[nH]c2c1	0	?	9.5µM	-	0	0
CCOC(=O)CSc1nc2sc3c(c2c(=O)[nH]1)CC(C)(CC)OC3 (stereo unspecified)	0	0	0	0	0	0
